The sample as a whole holds a higher share of hits than the screen did.
IMPase Li inh: cell-permeable IMPase inhibitors with lithium potentiation; CHO-M1 cells, IP1 TR-FRET (IP-One), carbachol + lithium; 210,000 compounds, 0.35% hits; Potency, µM (doses to about 59.4 µM), most hits filed as inhibitors;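 further: IP1 builds up when IMPase is blocked and the TR-FRET signal falls; nearly all actives have a fitted effect of over 50% in size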
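IP1 accumulation measured by competitive TR-FRET in lysed CHO-M1 cells after 30 min compound exposure at 37C, with a small lithium addition to potentiate weak responses. Hill-equation AC50 from ratio and donor-channel data.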
PNC inhibitor: blocks assembly of the perinucleolar compartment. PC3M PTB-GFP, PNC prevalence imaging, 16 h; stronger effect = lower value. activity change (PNC), negative = inhibition, % at 10 µM. 140,000 compounds, 3.1% hits. AID 2417;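 active means readout at or below -70, meaning at least 70% loss of cells showing the perinucleolar compartment, a nuclear body marking cancer cells; inconclusive means readout between -30 and a set limit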
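PC3M cells stably expressing PTB-GFP, 750–1000 cells/well, treated 16 h at 37 °C with compound (23 nl of library stock), in duplicate. After paraformaldehyde fixation and Hoechst stain, imaged at 20x; PNC prevalence scored by image analysis.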
12-hLO inh: blocks human 12-lipoxygenase activity; purified 12-hLO, xylenol orange hydroperoxide absorbance; 150,000 compounds, 0.12% hits; Potency, µM (series often up to 57.1 µM), hits mostly inhibitors; further: nearly all actives have a fitted effect of over 55% in size
Target sequence (P18054 whole entry, looked up): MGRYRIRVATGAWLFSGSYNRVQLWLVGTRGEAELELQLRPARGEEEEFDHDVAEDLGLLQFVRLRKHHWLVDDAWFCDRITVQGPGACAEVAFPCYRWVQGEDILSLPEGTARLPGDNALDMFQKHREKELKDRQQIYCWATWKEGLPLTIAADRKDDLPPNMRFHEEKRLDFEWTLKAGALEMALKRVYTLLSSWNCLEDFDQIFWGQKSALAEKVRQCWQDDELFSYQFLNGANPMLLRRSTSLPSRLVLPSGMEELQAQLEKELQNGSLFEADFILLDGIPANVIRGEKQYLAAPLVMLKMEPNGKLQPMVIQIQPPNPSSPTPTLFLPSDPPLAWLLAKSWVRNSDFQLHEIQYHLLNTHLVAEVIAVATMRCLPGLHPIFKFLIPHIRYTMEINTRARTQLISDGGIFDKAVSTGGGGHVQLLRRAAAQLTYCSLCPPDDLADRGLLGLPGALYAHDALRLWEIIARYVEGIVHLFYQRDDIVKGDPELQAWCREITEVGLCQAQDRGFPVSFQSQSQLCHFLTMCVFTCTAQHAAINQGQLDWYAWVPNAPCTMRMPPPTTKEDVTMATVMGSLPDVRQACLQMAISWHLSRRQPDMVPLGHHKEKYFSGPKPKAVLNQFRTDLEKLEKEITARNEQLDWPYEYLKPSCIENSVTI
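Xylenol orange chromogenic assay: hydroperoxide from 12hLO oxidises Fe(II), giving red-shifted Fe(III)-XO absorbance. Conditions: 150 nM enzyme, 40 uM arachidonic acid, 25 mM Hepes pH 7.0, 0.01% Triton X-100, 30 min, room temperature.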
IMPase inh: cell-permeable inhibitors of inositol monophosphatase (IMPase); P97697; CHO-M1 cells, IP1 accumulation, HTRF TR-FRET ratio; inhibition (IP1 accumulation), % at 46.1 µM; 120,000 tested, under 10 active; AID 901; active means well fitted curve in the direction sought with a large enough effect in the signal ratio, not every such curve was filed as active; inconclusive means small, poorly fitted or top-dose-only effect, or a change in a side signal; inactive means no such curve, though single readings can be large or run the other way; the % refers to the signal ratio;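 further: cells stimulated with carbachol in lithium chloride buffer; higher means more IMPase inhibition seen as more IP1 and lower FRET ratio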
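CHO-M1, 2000 cells/well, cultured 16–30 h; cpd up to 46 uM; carbachol (50 uM solution, stimulation buffer w/ 50 mM LiCl, pH 7.4), 30 min 37C; IP-One TR-FRET, 10 min RT; Ex 320/Em 665, 620; Hill-fit AC50.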
ALOX15B inhib: inhibitors of human 15-lipoxygenase 2 (ALOX15B); Potency, µM (series often up to 57.1 µM), most hits filed as inhibitors; 110,000 compounds, 0.56% hits; purified 15hLO-2, xylenol orange hydroperoxide absorbance; further: nearly all actives have a fitted effect of over 60% in size
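Screening format was qHTS against 50 nM purified 15hLO-2 in Hepes pH 7.5 with detergent. Activity follows hydroperoxide formation from 45 uM arachidonic acid, measured as 573:405 nm absorbance ratio of the ferric-xylenol orange complex.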
Hits are given with their value; – = inactive; ? = inconclusive; · = no result shown; ! = a repeat was not active; [ ] = another dose, or the depositor's remark. Unless noted, the call rests on the fitted dose curve; in most records, active means well fitted curve in the direction sought with a large enough effect; inconclusive means small, poorly fitted or top-dose-only effect, or another doubt; inactive means no such curve, though single readings can be large; an effect the other way counts as inactive or inconclusive.

SMILES	IMPase Li inh	PNC inhibitor	12-hLO inh	IMPase inh	ALOX15B inhib
CC(C)(C)NC(=O)NC(=O)COC(=O)c1nc(-c2ccccc2)n(-c2cccc(C(F)(F)F)c2)n1	–	-112	–	·	·
Cc1ccc2cc(CCNC(=O)CC(C)(C)C)c(=O)[nH]c2c1C	13µM	–	–	?	·
COC(=O)c1cn(NC(=O)C2COc3ccccc3O2)c(=O)c2ccccc12 (stereo not given)	11.2µM	–	–	–	–
CC(C)N1CC=C2C(C#N)=C(N)C(C#N)(C#N)[C@H](c3ccoc3)[C@H]2C1	–	–	–	–	–
C1CCC(NC(=NC2C3CC4CC(C3)CC2C4)N2CCOCC2)CC1 (stereo not given)	–	·	·	·	·
COc1cc2c(-c3cc(Br)ccc3O)nc3c(c(C)nn3-c3ccccc3)c2cc1OC	·	·	·	–	·
CC(/C=N/n1cnnc1)=C\c1ccco1	–	-100	–	–	·
O=C(c1ccncc1)N1CCC2(CCN(Cc3nccs3)CC2)CC1	–	·	–	·	–
O=C1CC(SC(=NCc2ccc3c(c2)OCO3)Nc2ccccc2)C(=O)N1 (stereo not given)	–	-115	–	–	–
O=C(Nc1ccc([N+](=O)[O-])cc1)Nc1ccc(OC(F)F)c(Cl)c1	–	-113	–	·	·
CCn1c2ccccc2c2cc(NC(=O)c3cc(C)on3)ccc21	–	·	·	·	·
O=C(O)[C@@H]1CCCN1Cc1ccc2c(c1)OCO2	–	·	–[11.4 µM]	·	–[11.4 µM]
Nn1c(SCC(=O)NC2CCCCC2)nnc1-c1ccccc1	–	?	–	–	–
CC(c1ccc(C(C)(C)C)cc1)S(=O)CC(O)CO (stereo not given)	–	-112	–	·	·
CCOC(=O)c1nn(-c2cccc(OC)c2)c2nc(CC)c(C#N)c(=O)n12	–	-109	–	·	·
Cc1cc(N2CCN(C(=O)c3ccco3)CC2)n2ncnc2n1	–	–	–	–	·
Cc1cc(C)c2cc(C#N)c(NCCCNC(=O)CCC(=O)O)nc2c1	–	-87.2	–	–	–
COc1cc2c(C(=O)Nc3ccc4c(c3)OCO4)cn(CC(C)C)c(=O)c2cc1OC	–	–	–	–	–
O=C(NCc1ccco1)C(c1cccs1)N(C(=O)C1COc2ccccc2O1)c1cccc(O)c1 (stereo not given)	–	-116	–	–	–
S=C(NCc1ccco1)Nc1cccc(Cl)c1	–	–	–	–	–
O=C(Nc1cccnc1)c1c(F)c(F)c(F)c(F)c1F	–	-106.5	–	–	–
COc1ccc(S(=O)(=O)N[C@@H](Cc2ccccc2)C(=O)N2CC[C@@]3(O)CCCC[C@H]3C2)cc1	–	-87.7	–	–	–
O=C(Nc1cccc(F)c1)N1CC[C@@]2(CCCN(C(=O)c3csnn3)C2)C1	–	·	–	·	–
COc1ccc(C2C3=C(CC(C)(C)CC3=O)Nc3c2c(=O)[nH]c(=O)n3Cc2ccccc2)cc1OC (stereo not given)	–	-85	–	–	–
COC(=O)N[C@@H](/C=C/c1ccccc1)[C@@H](C)[N+](=O)[O-]	–	·	·	·	·
SMILES	IMPase Li inh	PNC inhibitor	12-hLO inh	IMPase inh	ALOX15B inhib
O=C(CN(c1cc(C(F)(F)F)ccc1Cl)S(=O)(=O)c1ccccc1)NCCc1ccccc1	·	·	·	–	·
COc1ccc(-c2cc(C(F)(F)F)n3nc(C)c(-c4ccccc4)c3n2)cc1OC	·	·	·	–	·
CC1CCCC(NC2CCCCNC2=O)C1 (stereo not given)	–	–	–	–	–
N#Cc1cccc(NC(=O)N2CCCC3(CCN(C(=O)c4cccc(F)c4)CC3)C2)c1	–	·	–	·	–
CCc1ccc(OCC(=O)Nc2ccc(Cl)c(-c3nc4cc(C)cc(C)c4o3)c2)cc1	·	·	·	–	·
CC(=O)Nc1cc(C(=O)NCc2ccco2)ccc1Sc1ccc(Cl)cc1	–	-103	–	·	·
Cn1c(SCC(=O)Nc2ccc3cn[nH]c3c2)nnc1-c1cccs1	–	–	–	–	–
O=C(COC(=O)C1=Cc2ccccc2OC1)NC1CCCC1	–	-83	–	–[1.84 µM]	–[11.4 µM]
COC(=O)c1sccc1NC(=O)c1sccc1C	–	-100	–	–	·
COc1cc2c(C=O)c3c4c(cc(OC)c(OC)c4c2cc1OC)CCN3C	–	·	?	–	31.6µM
COC(=O)N1[C@H](C)C=C[C@]1(Cc1ccccc1)C(=O)NCc1ccc(N(C)C)cc1	–	·	–	·	–
NS(=O)(=O)c1ccc(NC(=S)NCc2ccccc2)cc1	–	-97	–	–	·
CSCCC(NS(=O)(=O)c1cccs1)C(=O)Nc1ccc(C)c(Cl)c1 (stereo not given)	·	·	·	–	·
CC(C)Cn1nnnc1S(=O)(=O)CCc1ccccc1	–	·	·	·	·
Cc1ccc(NC(=O)Cn2c(=O)n(CCC(=O)NCCc3ccccc3)c(=O)c3ccccc32)cc1	·	·	·	–	·
Cc1ccc(C)c(NC(=O)CN(C)C(=O)[C@@H](NC(=O)c2ccc(C(C)(C)C)cc2)C(C)C)c1	–	-98.4	–	–	·
COc1ccc2c(CCNC(=O)c3ccco3)c[nH]c2c1	–	-114	–	–	–
Nc1nc(N)c2nc(-c3ccccc3)c(N)nc2n1	12.6µM!	–	?	–	–
COc1cc2c(cc1NC(=O)CSCC(=O)O)oc1ccccc12	–	-126.9	–	–	–
O=C(CSCC(=O)N1CCN(c2ccccc2)CC1)Nc1nc(-c2ccc(Cl)s2)cs1	–	-108	–	–	–
CCOC(=O)c1c(NC(=O)c2ccco2)sc2c1CCCC2	–	–	–	–	–
O=C(Nc1ccccc1)NC1(C(=O)NCc2cccs2)CCCCC1	–	-96	–	–[1.84 µM]	–[11.4 µM]
COc1ccccc1CNC(=O)CCn1c(=O)[nH]c2ccsc2c1=O	–	-100	–	–	·
CCCc1ccc(OCC(=O)Nc2sc3c(c2C(=O)OCC)CCC(C(C)(C)C)C3)cc1 (stereo not given)	·	·	·	–	·
CCN(CC)S(=O)(=O)c1ccc(N2CCOCC2)c(NC(=O)c2ccccc2F)c1	–	·	·	·	·
SMILES	IMPase Li inh	PNC inhibitor	12-hLO inh	IMPase inh	ALOX15B inhib
Cc1ccccc1OCc1nc(-c2ccc(NC(=O)c3ccco3)cc2)no1	–	-100	–	–	·
CCOC(=O)c1c(-c2ccc(C)cc2)csc1NC1=NS(=O)(=O)c2ccccc21	11µM	–	–	·	·
COCc1cc(C)nc2sc(C(=O)OC)c(N)c12	–	–	–	–	–
CCOC(=O)CSC1=C(C#N)C(c2ccc(C)o2)CC(=O)N1 (stereo not given)	–	-85	–	–	·
Cc1ccc(NC(=O)CSc2nc(N)c3c4c(sc3n2)CSC(C)(C)C4)cc1	–	-93	–	·	·
COc1ccccc1OCCn1cc(C#N)c2ccccc21	–	-119	–	–	·
CCOC(=O)c1cnc(SCc2nc(N)nc(Nc3ccc(F)cc3)n2)nc1N	–	?	–	–	–
CCCCCCc1cc2cc(-c3nnc(-c4ccccc4OC)o3)c(=O)oc2cc1O	–	–	–	–	?
O=C(C1CCCO1)N1N=C(c2ccc(Br)cc2)CC1c1ccco1 (stereo not given)	–	-89	–	·	·
Cc1ccc(O)c(CNc2cccc3cccnc23)c1	–	·	·	·	·

Screening data as filed in PubChem.
